# PubChem BioAssay AID686971 (National Center for Advancing Translational Sciences (NCATS), 2013)
# The whole screen tested about 360,000 compounds, of which about 7,500 (2.1%) were called active. Not shown: some 8% with an inconclusive outcome. Calls come from the whole dose curve; as a rule, active = well fitted cell-killing curve with a large enough effect; inconclusive = small, poorly fitted or top-dose-only effect, or effect the other way, or another doubt; inactive = no such curve, though single readings can be large or run the other way. The list comes from a sample in which actives are over-represented; it also holds similar structures and randomly drawn compounds.
# Test: qHTS for induction of synthetic lethality in tumor cells producing 2HG: qHTS for the HT-1080-IDH1KD cell line;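 for activity, negative = toxicity: 0% = DMSO wells and -100% = cell-free medium wells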
# Conditions: HT-1080 IDH1 knockdown viability, ATP luminescence, 48 h; series mostly up to 46.1 µM; activity, negative = toxicity: at the top concentration
# Procedure, shortened: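 Using the IDH1-knockdown HT-1080 line run in the same batch and compound series as the NT line, viability after 48 h at 37 °C was determined by CellTiter-Glo luminescence and expressed as % activity.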
# Potency is the fitted concentration of half-maximal effect.
Compound,"activity, negative = toxicity",Potency
COCCn1cnc2c1c(=O)n(Cc1ccc(Br)cc1)c(=O)n2Cc1ccccc1,-1.2% (inactive),
O=S1(=O)CC(N2CCN(Cc3ccccc3F)CC2)CN1Cc1cn(Cc2ccccc2)nn1 (stereo unspecified),5.91% (inactive),
O=S(=O)(O)c1nc2ccccc2n1Cc1ccc(Cl)cc1Cl,-15.2% (inactive),
CC(CC(=O)O)C(=O)c1ccc(Cl)c([N+](=O)[O-])c1 (stereo unspecified),2.94% (inactive),
CCCCCCn1c(SCC(=O)c2ccccc2)nc2c1c(=O)[nH]c(=O)n2C,3.03% (inactive),
COc1ccccc1-n1nnnc1SCC(=O)NC(=O)Cc1ccccc1,0.816% (inactive),
CCOC(=O)c1c(C)nc2c(c1C)c(=O)oc1ccccc12,13.5% (inactive),
COC(=O)c1ccc(CN2C(=O)C(Cc3ccccc3)ON=C2c2ncccc2C)o1 (stereo unspecified),17.4% (inactive),
CCOC(=O)Cc1ncccc1C(=O)Nc1ccc(OC(F)(F)F)cc1,,20.6 µM (active)
COC(=O)c1ccc(NC(=O)c2ccccc2NS(=O)(=O)c2ccccc2)cc1,,11.2 µM (active)
Cc1c(C(=O)N2CCCc3ccccc32)sc2nc(-c3ccccc3)cn12,8.39% (inactive),
Brc1ccc2c(c1)[C@H]1OCC[C@H]1[C@@H](c1cccs1)N2,,9.2 µM (active)
COc1ccc(OCCCC(=O)Oc2ccc(OC)cc2)cc1,-2% (inactive),
Cc1ccccc1S(=O)(=O)NC(=O)C1(C)CCN1C(=O)Cc1ccc(Cl)cc1Cl (stereo unspecified),26.8% (inactive),
O=C(CN1CCCCC1)N1c2ccccc2Sc2ccc(C(F)(F)F)cc21,-9.16% (inactive),
O=C1CC[C@@H](C(=O)N2CSC[C@@H]2C(=O)Nc2ccc(C(F)(F)F)cc2)N1,-2.41% (inactive),
CCOC(=O)N1CCN(S(=O)(=O)c2ccc(OC)cc2)CC1,-2.16% (inactive),
CCc1nc2ccc(C(=O)NCCNC(C)=O)cn2c1N(CC)Cc1cccc(Br)c1,15% (inactive),
O=C1/C(=C\c2cccnc2)CN(Cc2ccccc2)C/C1=C\c1cccnc1,,1.84 µM (active)
Cc1ccc(Cc2c(-c3ccccc3)nc3ccc(Cl)cn23)cc1,-1.66% (inactive),
CC(C)N1C(=O)c2ccccc2NC(=O)C1C(=O)NCc1cccs1 (stereo unspecified),25.2% (inactive),
CC(=O)c1cccc(-c2cnc3c(NC=O)cc(-c4ccc(N5CCN(C)CC5)cc4)cn23)c1,0.623% (inactive),
CC1C(=O)N(Cc2cn(Cc3ccco3)nn2)CCS(=O)(=O)N1Cc1ccc(-c2cccc(CO)c2)cc1 (stereo unspecified),-0.032% (inactive),
CCOC(=O)[C@]12CCCC=C1N(Cc1cccc3ccccc13)C(=O)[C@H](CC(=O)NCC13CC4CC(CC(C4)C1)C3)C2,,23.1 µM (active)

Compound,"activity, negative = toxicity",Potency
CC1(C(=O)Nc2cccc3cccnc23)CCN1C(=O)CCC1CCCC1 (stereo unspecified),-9.67% (inactive),
Cc1ccc(C(=O)Nc2ncccc2C)cc1S(=O)(=O)N1CCOCC1,-0.0269% (inactive),
COC(=O)C1(C(=O)OC)C/C=C\CN(S(=O)(=O)c2ccccc2[N+](=O)[O-])CCC1,6.9% (inactive),
COc1cccc(CNC(=O)[C@@H]2CCCN2C(=O)[C@@H]2CCCN2C(=O)c2ccccc2)c1,9.12% (inactive),
O=C(/C=C/c1ccc([N+](=O)[O-])o1)NNC(=O)c1ccc(F)cc1,,2.59 µM (active)
O=Nc1c(O)cc(O)c2ccccc12,4.65% (inactive),
CC(C)[C@H](NC(=O)c1ccccc1F)C(=O)Nc1cccc(S(=O)(=O)N2CCOCC2)c1,0.177% (inactive),
COc1ccccc1NC1=NC(c2ccc(Cl)cc2)N=C(N)N1 (stereo unspecified),,5.62 µM (active)
COc1ccc(CCNC(=O)Cc2ccc(C)cc2)cc1OC,-3.7% (inactive),
Cc1ccc(S(=O)(=O)N[C@H](CO)C(C)C)cc1,26.3% (inactive),
CC/C(=N\NC(=S)NC(C)C)c1ccc(OC(F)F)cc1,-1.89% (inactive),
COc1cc(C(=O)N2CCOC23CCN(Cc2ccccc2)CC3)cc(OC)c1OC,7.44% (inactive),
CC1(C)CC(=O)C=C(c2ccccc2CO)C1=O,13.4% (inactive),
COc1cc(CN2CCC(n3nccc3NC(=O)CCCc3ccccc3)CC2)ccc1O,-11.8% (inactive),
O=c1c2c3c(sc2n(CCN2CCCC2)c(=O)n1Cc1ccccc1)CCCCC3,-0.168% (inactive),
CCN(CC)C(=O)C1=C(C)N(Cc2ccc(OC)cc2)C(=O)C(CC(=O)NCc2ccco2)C1 (stereo unspecified),-4.38% (inactive),
Cc1ccc(C(=O)N/C(=C/c2ccc(-c3cccc([N+](=O)[O-])c3)o2)C(=O)NCCCN(C)C)cc1,,14.6 µM (active)
COC(=O)Nc1nc2ccc(Sc3ccccc3)cc2[nH]1,,0.82 µM (active)
COCc1[nH]nc2c1C(C1C=CCCC1)C(C#N)=C(N)O2 (stereo unspecified),,11.2 µM (active)
Cc1cccc(NC(=O)C(C)SCc2ccccc2)c1 (stereo unspecified),-0.037% (inactive),
CC(C)CCC(=O)Nc1cc(S(=O)(=O)N2CCOCC2)ccc1N1CCCC1,0.313% (inactive),
CC1CC(C)CN(CCOc2cccc3ccccc23)C1 (stereo unspecified),-7.97% (inactive),
CCc1ccc(OC2(C)CCN(CCOc3ccc(C)cc3)C2)cc1 (stereo unspecified),0% (inactive),
CN(C)C1CN(Cc2cn(Cc3ccccc3)nn2)S(=O)(=O)C1 (stereo unspecified),8.37% (inactive),

Compound,"activity, negative = toxicity",Potency
Cc1ccc(-c2cnc(C(O)c3cccc(C)c3C)[nH]2)cc1 (stereo unspecified),3.28% (inactive),
O=C(NCc1cccnc1)C(=O)Nc1nc(-c2ccccc2)cs1,,4.61 µM (active)
COc1ccc(Cl)cc1NC(=O)CN(C)C(=O)c1cn(-c2ccccc2)nc1-c1cccs1,-3.23% (inactive),
O=[N+]([O-])c1ccc(N=Cc2c(O)ccc3ccccc23)cc1,,9.2 µM (active)
Cn1c(CNC(=O)c2ccco2)nnc1SCC(=O)N1CCN(c2ccccc2)CC1,3.17% (inactive),
Cc1ccc(Nc2nc(-c3ccc(O)cc3O)cs2)nc1,,1.84 µM (active)
C/C(=N\NC(=S)NCc1ccccc1)c1ccc(Cl)cc1,-0.853% (inactive),
COCOc1cccc(CN2CCC(C)(Oc3ccc(SC)cc3)C2)c1 (stereo unspecified),-8.36% (inactive),
CCCCN1CC(C)(C)[C@H](CC(=O)Nc2ccc(Br)cc2)C1=O,8.88% (inactive),
Cc1c(/C=N\NC(=O)c2cc3ccccc3o2)c2ccccc2n1C,,18.4 µM (active)
Cc1ccccc1C1=N/C(=C/c2cccnc2)C(=O)O1,13.6% (inactive),
C/C(=N\NC(=O)c1cc(-c2ccc(O)cc2)nc2ccccc12)c1cccnc1,-5.02% (inactive),
Cc1ccc(S(=O)(=O)N2CCCCC2)cc1NC(=O)CCNC(=O)c1ccccc1Cl,3.61% (inactive),
Cc1ccc(S(=O)(=O)N2CCC(=O)N([C@H](COCc3ccccc3)C(C)C)CC2)cc1,-0.0342% (inactive),
O=C1C(=O)N(c2ccccc2)C(c2ccccc2)C1c1ccccc1 (stereo unspecified),-0.624% (inactive),
CCc1ccccc1NC(=O)[C@@H]1CCC(=O)N1C1OC(=O)c2c1ccc(OC)c2OC (stereo partly specified),-3.7% (inactive),
CC(C)(C)Cc1c(C2CCCCC2)nc2ccc(Br)cn12,-20.5% (inactive),
CSc1ncccc1C(=O)N1CCCC(Nc2ccc(F)c(F)c2)C1 (stereo unspecified),-11% (inactive),
O=C(/C=C/NNC(=O)c1cccc(Br)c1)c1ccccc1,-10.2% (inactive),
CCOC(=O)/C(=C\c1ccc([N+](=O)[O-])cc1)C(=O)c1cc(C(C)=O)c(Nc2ccccc2)s1,17.6% (inactive),
C/C(COc1ccccc1)=N\NC(=O)c1nnn(-c2nonc2N)c1-c1ccc(C)cc1,-8.96% (inactive),
Brc1ccc2ncnc(NCc3cccnc3)c2c1,-15.5% (inactive),
O=c1ccc2c(-c3ccccc3S(=O)(=O)O)c3ccc(O)c(O)c3oc-2c1O,,14.6 µM (active)
CCCc1cc(=O)[nH]c(SCC(=O)c2cc(C)n(CCC)c2C)n1,2.35% [at 9.24 µM] (inactive),

Compound,"activity, negative = toxicity",Potency
Cc1nnc(NC(=O)c2ccc3nccnc3c2)s1,18.6% (inactive),
CC(=O)Nc1cccc(-c2cc3nc(NCc4cccnc4)n(C)c(=O)c3s2)c1,1.49% (inactive),
COc1cccc(C(=O)Nc2ccc(N3CCCC3)cc2)c1,,18.4 µM (active)
COC(=O)C[C@H]1C=C[C@@H](NS(=O)(=O)c2ccc(C)cc2)[C@@H](CO)O1,15.1% (inactive),
CCc1ccc(C(CNc2nc(C(F)(F)F)nc3ccccc23)N(C)C)cc1 (stereo unspecified),,20.6 µM (active)
CCc1nc2c(OCc3ccc(C(=O)OC)cc3)cccn2c1N(C)C(=O)C(C)C,-1.16% (inactive),
Cc1cc2nc(-c3ccc(F)cc3)c(Cc3ccsc3)n2c(C)c1Br,-23.9% (inactive),
Cc1ccc(OCC(=O)Nc2ccc(N3CCN(C(=O)c4ccco4)CC3)cc2)c(C)c1,-11.4% (inactive),
O=c1cc(CN2CCCCCCC2)c2c(ccc3ccccc32)o1,0.659% (inactive),
CCCCOC(=O)Nc1nnc(CC(=O)NCc2ccccc2)s1,,5.17 µM (active)
c1coc(CNc2ncnc3ccccc23)c1,,20.6 µM (active)
O=C1OCCOC2CCCc3oc(-c4ccccc4)c1c32 (stereo unspecified),6.75% (inactive),
COc1cccc(OCc2cc(C(=O)N3CCN(C(=O)c4ccco4)CC3)no2)c1,-1.71% (inactive),
COC(=O)[C@]12CCCCC=C1N(Cc1ccc(Cl)cc1Cl)C(=O)[C@H](CC(=O)NCc1cccc3ccccc13)C2,-28.4% (inactive),
C/C(CC1CC(C)(C)OC1=O)=N/Nc1nc(-c2ccccc2)cs1 (stereo unspecified),-19.8% (inactive),
CCCc1nc2ccccc2n1C(C)C(=O)NC(C)(C)C (stereo unspecified),3.92% (inactive),
COc1ccc(NC(=O)CCNC(=O)Cn2cnc3sc4c(c3c2=O)CCCC4)cc1OC,1.16% (inactive),
COC(=O)c1ccc2c(c1)S(=O)(=O)NC2C (stereo unspecified),7.29% (inactive),
CCCCc1ccc(S(=O)(=O)NC(=O)C2(C)CCN2C(=O)c2ccccc2)cc1 (stereo unspecified),11% (inactive),
COC(=O)c1ccc2nc(-c3ccccc3)c(Cc3ccc(OC)cc3C)n2c1,5.54% (inactive),
Cc1cccc(S(=O)(=O)N(C)C[C@H]2OCc3cnnn3CCCC(=O)N([C@@H](C)CO)C[C@H]2C)c1,6.99% (inactive),
COC(=O)[C@]12CCCCC=C1N(Cc1ccccc1)C(=O)[C@H](CC(=O)NCc1ccc(C)o1)C2,7.74% (inactive),
COC(=O)C1=CN(Cc2ccc(OC)c(OC)c2)C=C(C(=O)OC)C1c1cccs1,-3.11% (inactive),
Fc1cccc(Cc2c(-c3ccc(Cl)cc3)nc3ccc(Cl)cn23)c1,-10.1% (inactive),
